A selection: hits, their analogues and other compounds. The true share with any hit is near 1.2%.
RN4220 kill: S. aureus RN4220 growth inhibition. AID 1259311. hit rate 0.33% among 330,000. inhibition, % (no concentration beside the values). OD600, 16 h; in the data active = inhibition above about 85%;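 note: plate controls were untreated cells for no effect and reference antibiotic for full effect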
BH1578 lux ind: inducers of Vibrio cholerae quorum light production without autoinducers; V. cholerae BH1578 lux reporter, luminescence, 6 h; hit rate 0.16% among 350,000; activation, % at 18.7 µM; in the data active = activation mostly above about 9.7%, no sharp cut-off
PfHsp40 yeast: rescue of PfHsp40-mediated yeast toxicity | hit rate 0.68% among 340,000 | AID 504582 | S. cerevisiae expressing PfHsp40, growth rescue, ATP luminescence | growth rescue, % at 12.5 µM; in the data active = growth rescue above about 28%, passing the limit was not always enough;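 note: yeast W303a lacking pdr1 and pdr3 grown in galactose medium; growth measured after three days at 30 °C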
Sa ugtP lethal: kills S. aureus RN4220 lacking UgtP; S. aureus RN4220 ugtP deletion, OD600 growth, 16 h; growth inhibition, % (test concentration not listed); hit rate 0.54% among 330,000; AID 1259309; in the data active = growth inhibition above about 68%;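 note: plate controls were untreated wells for no effect and antibiotic for full effect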
Mtb betalactam: beta-lactam sensitization of Mtb H37Rv | M. tuberculosis H37Rv growth with meropenem, percent inhibition | hit rate 0.27% among 330,000 | inhibition, % at 25 µM | AID 434955; call rule not given here;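 note: growth measured after seven days incubation then overnight dye step; 0% = bacteria only wells and 100% = bacteria with antibiotic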
Numbers without * were called inactive; i = inactive; . = no result given; + = active, no number.

SMILES | RN4220 kill | BH1578 lux ind | PfHsp40 yeast | Sa ugtP lethal | Mtb betalactam
CC(=NOc1nc(C)cc(C)n1)c1ccccc1 | 1 | . | . | 2 | .
CCN1CC2C3C(=O)N(C)C(=O)C3[C@](CC)(C1=O)N2C(=O)c1ccc(C)cc1 (stereo partly specified) | 7 | . | . | -2 | .
COc1ccc(S(=O)(=O)N(C)CC2Oc3ccc(NC(=O)Cc4ccccc4)cc3C(=O)N(C(C)CO)CC2C)cc1 (stereo unspecified) | 0 | . | . | 2 | .
CCOC(=O)C1C2COc3cc(OC)ccc3C2N2C(=O)N(c3ccc(C)cc3)C(=O)[C@@]12C (stereo partly specified) | 4 | . | . | -13 | .
O=C(NCC1CCCO1)c1coc2nc3ccccc3nc12 (stereo unspecified) | -15 | + | 0 | -7 | -5
CC(C)(C)C(O)C(Cc1ccccc1Cl)n1cncn1 (stereo unspecified) | 8 | 0 | 276* | 9 | -1
O=CC1=C(c2ccccc2)Oc2ccccc2O1 | -1 | 0 | 495* | -1 | 11
COc1cc(CCc2ccccc2)c(C(=O)O)c(O)c1C/C=C(/C)CCC=C(C)C | 88* | 0 | 3 | 100* | .
CCOc1ccc(-n2nnc3c(=O)n(CC=Cc4ccccc4)cnc32)cc1 | 4 | . | . | 8 | .
CC(=O)N1c2ccccc2Oc2cc3ccccc3cc21 | 6 | -1 | 6 | -12 | -1
COc1ccc(C(=O)Oc2cc(C=NNS(=O)(=O)c3ccc(C)cc3)ccc2OC)cc1 | 10 | . | . | 1 | .
COc1ccc(CNC(=O)[C@]2(C)CCC[C@@]3(C)C4CC[C@@]5(C)C[C@]4(CCC32)CC5=O)cc1 (stereo partly specified) | 4 | i | 162* | 7 | -5
FC(F)(F)c1cccc(NN=Cc2ccccc2)c1 | -15 | . | . | -30 | .
Fc1ccc(NC(=S)NCCc2ccc(Cl)cc2)cc1 | -2 | i | 0 | -12 | 7
O=C(Cc1n[nH]c(=O)c2ccccc12)OCC(=O)c1ccc2c(c1)OCCO2 | -1 | 0 | 96* | -3 | -1
COc1ccc(NS(=O)(=O)c2ccc3c(c2)Cc2ccccc2-3)cn1 | 4 | 1 | 28* | -15 | -8
Fc1ccc(CSc2ncnc3sc4c(c23)CCCC4)cc1 | 8 | i | 0 | 83* | 36
O=C(NNC(=O)c1cc(Br)ccc1O)c1csc(N2CCOCC2)n1 | . | 1 | 76* | . | 4
CCCc1ccc(Oc2cn[nH]c2-c2ccc(O)c(C)c2O)cc1 | 99* | i | 83* | 100* | -3
CC1CN(C(C)CO)C(=O)c2cc(NC(=O)c3ccncc3)ccc2OC1CN(C)C(=O)Nc1ccc(C(F)(F)F)cc1 (stereo unspecified) | 5 | . | . | -1 | .
Cc1c(Cl)cccc1NC(=S)N(Cc1cccnc1)Cc1ccccc1Cl | -4 | 2 | 35* | 16 | 5
Cn1cccc1-c1cc(C(=O)N/N=C/c2ccccc2Cl)[nH]n1 | . | 0 | 0 | . | -7
CCn1c(O)c(N=N)c2ccccc21 | 3 | 0 | 0 | 1 | -1
Cc1cc(C(=O)OCC(=O)Nc2ccc(F)c(F)c2F)c(C)o1 | 3 | -1 | 0 | -4 | 0
Oc1ccc(/C=N/Nc2ccnc3cc(Cl)ccc23)c(O)c1O | . | 0 | 22 | . | 0
SMILES | RN4220 kill | BH1578 lux ind | PfHsp40 yeast | Sa ugtP lethal | Mtb betalactam
COc1ccc(C2C3C(=O)N(C(C)(C)C)C(=O)C3[C@]3(Cc4ccccc4)C(=O)N(c4ccc(OC)cc4)C(=O)N23)cc1 (stereo partly specified) | 6 | . | . | -5 | .
Cc1c(C=NNc2nc3ccccc3[nH]2)c2ccccc2n1C | 99* | . | . | 99* | .
O=C(C1COc2ccccc2O1)N1CCN(c2ccccc2Cl)CC1 (stereo unspecified) | 1 | 0 | 35* | -2 | -1
Oc1ccccc1N=Cc1ccc[nH]1 | 12 | -1 | 55* | -1 | 99
Cn1c(=O)c(C(=O)NNC(=O)c2ccccc2F)c(O)c2ccccc21 | 15 | i | 3 | -9 | 89
N#CC(c1ccc(Cl)cc1)c1ccc2c(C(F)(F)F)cc(C(F)(F)F)nc2n1 (stereo unspecified) | 101* | 0 | 0 | 101* | 98

Assay outcomes from PubChem BioAssay.
